Screening data from PubChem BioAssay.
A549 viability – A549 cytotoxicity, counter-screen for Nrf2 inhibitors. A549 ARE-Fluc cells, CellTiter-Fluor viability, 18-24 h. Potency, µM (titrated, usually from 46 µM), without a hit: at the top dose activity change, negative = cytotoxicity, hits mostly inhibitors. actives 0.16% (n = 390,000); also: potency is read from the fitted curve at half-maximal effect; % is scaled to controls: 0 for no effect and ±100 for the full control effect
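A549 ARE_Fluc cells in 5% FBS OPTI-MEM were exposed to compounds in concentration-response for 18-24 h at 37 deg C. Viability was read by CellTiter-Fluor fluorescence (Ex 405/Em 525) after 30 min, before the luciferase read.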
ERG-DNA inh – inhibitors of human ERG Ets domain-DNA interaction; P11308; fluorescence polarization, His-ERG Ets domain / labelled DNA; Potency, µM (titrated, usually from 76.9 µM), inactives show at the highest dose FP activity, negative = inhibition, usual class: inhibitors; actives 0.028% (n = 370,000); AID 624246; active = well fitted inhibition curve with a large enough effect in the polarisation, with a control signal flat; inconclusive = small, poorly fitted or top-dose-only effect, or effect the other way, or a change in a side signal; inactive = no such curve, though single readings can be large or run the other way; the % refers to the polarisation;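 also: polarization taken with two DNA probes labelled with fluorescein and Texas red; potency is read from the fitted curve at half-maximal effect; % of control where 0% means no effect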
Target sequence (P11308 whole entry, looked up, the tested form may be a part): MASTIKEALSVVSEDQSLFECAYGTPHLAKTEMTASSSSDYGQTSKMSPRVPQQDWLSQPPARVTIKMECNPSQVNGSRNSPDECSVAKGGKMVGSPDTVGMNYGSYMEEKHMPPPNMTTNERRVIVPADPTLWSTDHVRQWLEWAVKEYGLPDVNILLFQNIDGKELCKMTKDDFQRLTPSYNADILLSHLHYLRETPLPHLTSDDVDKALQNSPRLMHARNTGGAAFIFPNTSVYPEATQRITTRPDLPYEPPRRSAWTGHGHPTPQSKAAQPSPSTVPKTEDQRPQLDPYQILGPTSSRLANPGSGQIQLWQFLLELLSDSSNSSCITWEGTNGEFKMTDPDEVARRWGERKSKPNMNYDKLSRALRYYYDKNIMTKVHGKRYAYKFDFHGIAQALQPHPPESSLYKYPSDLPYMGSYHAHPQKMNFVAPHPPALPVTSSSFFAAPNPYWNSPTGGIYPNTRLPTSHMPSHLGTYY
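His-tagged ERG Ets domain (1 uM in the protein solution; 300mM KCl, 50mM Tris-HCl, 1mM EDTA, 1mM DTT, pH 7.5) received compound, then a probe mix of 5 nM fluorescein-DNA and 100nM Texas-615-DNA. Fluorescence polarization was read for both dyes.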
Nrf2 activator – activators of Nrf2 (ARE) signaling; Potency, µM (series often up to 46.1 µM), without a hit: top-dose activation, actives largely listed as activators; actives 0.31% (n = 410,000); AREc32 ARE-luciferase reporter (MCF7-derived line), luminescence, 24 h; also: potency is read from the fitted curve at half-maximal effect; % of control where 0% means no effect; nearly all actives have a fitted effect of over 65% in size
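For detection, Steady-Glo was added and plates sat 30 min at RT; before that, AREc32_Fluc cells grown overnight in OPTI-MEM/5% FBS had been treated with 23 nL compound for 24 hr at 37 deg C.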
LDHA inh – inhibitors of human lactate dehydrogenase A | P00338 | purified LDHA, NADH/diaphorase-resazurin fluorescence; active compounds read low | activity change, % (values are at about 110 or 230 µM) | actives 0.15% (n = 480,000); in the data active = activity change below about -30%; inconclusive = mostly about -25% to -30%;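 also: plate controls were DMSO wells for no effect and wells without enzyme for full effect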
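Enzyme activity of human lactate dehydrogenase 5 (2 nM; 0.06 mM NADH, 0.2 mM pyruvate, 5 min, RT) is measured via a resazurin/diaphorase fluorescence readout of residual NADH.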
ALOX12 inh – blocks human arachidonate 12S-lipoxygenase; P18054; purified 12hLO, xylenol orange hydroperoxide absorbance; Potency, µM (top dose mostly 108 µM), inactives show top-dose activity change, negative = inhibition, hits mostly inhibitors; actives 1.1% (n = 580,000); AID 1671190; also: potency is read from the fitted curve at half-maximal effect; % is scaled to controls: 0 for no effect and ±100 for the full control effect
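Purified human 12hLO (150 nM final) in 25 mM Hepes, 0.01% Triton X-100, pH 7.0 was preincubated 15 min at room temperature with compound. Then 40 uM arachidonic acid was added, 30 min. Hydroperoxide was read by Fe-XO absorbance ratio 573/405 nm.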
Nrf2 inh – Nrf2 pathway inhibition; actives 2.1% (n = 360,000); A549 ARE-Fluc reporter, luciferase luminescence, 18-24 h; Potency, µM (series often up to 46 µM), inactives show top-dose activity change, negative = inhibition, actives largely listed as inhibitors; AID 504444; also: potency is read from the fitted curve at half-maximal effect; % is scaled to controls: 0 for no effect and ±100 for the full control effect; nearly all actives have a fitted effect of over 60% in size
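Concentration-response testing used A549 ARE_Fluc cells at 5000 cells/well. Following an 18-24 h compound incubation, viability was read by fluorescence (Ex 405/Em 525) and luciferase output by luminescence.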
An asterisk follows results filed as active; ? = inconclusive; . = no result given; [ ] = dose if it differs, or a comment. Compounds with a hit are over-represented: about 2.7% of the library has one in this group of screens. Unless noted, calls follow the shape of the dose curve; as a rule, active = well fitted curve in the direction sought with a large enough effect; inconclusive = small, poorly fitted or top-dose-only effect, or another doubt; inactive = no such curve, though single readings can be large; an effect the other way counts as inactive or inconclusive.

SMILES | A549 viability | ERG-DNA inh | Nrf2 activator | LDHA inh | ALOX12 inh | Nrf2 inh
Cc1ccc(C(=O)n2cnnc2N)cc1C | -9% | 0% | -1% | 0 | -8% | ?
COc1ccccc1Cc1c(-c2ccco2)nc2cc(C)c(Br)c(C)n12 | . | . | 11µM* | 0 | ? | .
CN(C)c1ccc(/C=C/c2ccccn2)cc1 | . | . | . | -7 | . | .
Cc1ccc(OCC(=O)N2CCN(c3nnc(-c4ccc(C)cc4)c4ccccc34)CC2)cc1 | ? | 1% | -1% | 4 | -3% | 18µM*
Cc1ccc(-c2cc(Nc3ccccc3)nc(C)n2)cc1 | . | . | . | -1 | 7.1µM* | .
CCOC(=O)C1(Cc2ccccc2C(F)(F)F)CCN(CCCn2cccn2)CC1 | -4% | -5% | 0% | -2 | -15% | 5%
CC1CCCN(C(=O)c2ccc3c(=O)n(C4CCCC4)c(=S)[nH]c3c2)C1 (configuration not stated) | -8% | 3% | 0% | -8 | -29% | ?
Cc1ccc(-c2ccc(OC(=O)C3CCC(C)CC3)cc2)cc1 (configuration not stated) | . | . | . | -4 | 1% | .
COc1cc(/C=C/C(=O)C2C(=O)C=C(C)OC2=O)cc(Cl)c1OC(F)F (configuration not stated) | . | . | . | 13 | 14µM* | .
O=C(CCc1ncc(-c2ccc(F)cc2F)o1)NC1CCN(Cc2ccccc2)C1 (configuration not stated) | . | . | . | -4 | -21% | .
CSc1ccc(C2CC(=O)Nc3c2c(=O)[nH]c2ncnn32)cc1 (configuration not stated) | . | . | . | -1 | ? | .
C=CCNc1nc(-c2c(N)n(CCC)c(=O)n(C)c2=O)cs1 | . | . | . | 8 | ? | .
CCn1c(N2CCN(C(=S)Nc3ccc(OC)cc3)CC2)nc2ccccc21 | -9% | -8% | 3% | -7 | -28% | 16µM*
COC(=O)C1=C(C)C=C(N2CCOCC2)C(C(=O)OC)C1c1ccc(OC)cc1 (configuration not stated) | . | . | . | 14 | -27% | .
O=C(Nc1ncc(Cc2ccccc2)s1)C1CC(=O)N(Cc2ccco2)C1 (configuration not stated) | . | . | . | 1 | ? | .
COCCCN1C(=O)N(Cc2nncn2C(C)C)C(=O)C12CCNCC2 | . | . | . | . | 18µM* | .
N=c1c2c(ccn1CCCc1ccccc1)Oc1ccc3ccccc3c1C2c1ccccc1 (configuration not stated) | 15µM* | . | . | -14 | . | 15µM*
Cn1c(C(C#N)(CC(=O)N2CCCCC2)CC(=O)N2CCCCC2)nc2ccccc21 | . | . | . | -3 | 70% | .
COc1ccc(-c2c(-c3ccc4ccccc4c3)[nH]c3c2c(=O)[nH]c(=O)n3C)cc1 | . | . | . | 1 | ? | .
CN(Cc1ccccc1)C(=O)C1CCCN(Cc2cccc3ccccc23)C1 (configuration not stated) | . | . | . | 2 | ? | .
CCC(=O)Oc1c(Sc2ccc(Cl)cc2)c(C)nn1-c1ccccc1 | 10% | -13% | -4% | -11 | 16µM* | -22%[9.27 µM]
CS(=O)(=O)Nc1cccc(NC(=O)c2ccc(-n3ccnc3)c3ccoc23)c1 | . | . | 6% | 4 | 10µM* | .
COc1cccc(NC(=O)C2CCN(S(=O)(=O)c3ccc4c(c3)CC(C)N4C(C)=O)CC2)c1 (configuration not stated) | -4% | 8% | 0% | -3 | -4% | ?
Cc1ccc(C(C(=O)NC2CCCC2)N(C(=O)Cc2cccs2)c2ccc(C)c(C)c2)o1 (configuration not stated) | ? | . | 2% | 0 | ? | 18µM*
CCOc1cc(/C=N/Nc2nc3ccccc3[nH]2)cc(Br)c1OCC(=O)N(C)C | -11% | -12% | 0% | -6 | -3% | 18µM*
O=C(CSc1nc2cc(S(=O)(=O)N3CCOCC3)ccc2o1)N1CCOCC1 | . | . | . | -4 | ? | .
COc1ccccc1C(=O)N1CCN(c2nc3cc(C)c(C)cc3cc2C#N)CC1 | -26% | -13% | 0% | 1 | -16% | 23µM*
CCN(CC)CCNC(=O)c1ccc(NC(=O)Cc2cccc3ccccc23)cc1 | -1% | 6% | 1% | -13 | -27% | 15%
COc1ccc(Oc2coc3cc(OCc4ccc(F)cc4)ccc3c2=O)cc1 | . | . | . | -11 | 8% | .
